{
  "source": "ChEMBL document CHEMBL3988442",
  "about": "“University of Dundee, Small-Polar-MMV Screening Library” (2021)",
  "note": "Hit rate of the full screen: of about 69,000 compounds, about 950 (1.4%) showed an effect of 50% or more. The entries come from a sample that favours strong results as a whole.",
  "data": [
    {"tested_on": "Mycobacterium tuberculosis", "experiment": "Cornell M. t heat shock assay; also: in the data most compounds retested in dose-response had high values", "assay_type": "functional, organism-based", "set-up": "dose or concentration left out as unconfirmed", "units": {"Percent Effect": "%"}, "values": [
      {"smiles": "O=C(NCc1ccccn1)[C@]12COC[C@H]1CN(Cc1cccnc1)C2.O=C(O)C(F)(F)F.O=C(O)C(F)(F)F.O=C(O)C(F)(F)F", "Percent Effect": -8.191},
      {"smiles": "O=C(c1ccoc1)N1CCn2cnc(COCC3CC3)c2C1", "Percent Effect": 1.475},
      {"smiles": "Cc1ccc(N2CCC(N3C[C@@H](CN(C)C)[C@@H](CO)C3)CC2)cc1", "Percent Effect": -10.07},
      {"smiles": "Cc1nnc(CN(C)C2CCCN(Cc3noc(C4CC4)n3)C2)o1", "note": "(stereo not drawn)", "Percent Effect": -4.888},
      {"smiles": "NC(=O)N1CCC2(CCN(C(=O)c3cccnc3)CC2)C1.O=C(O)C(F)(F)F", "Percent Effect": -5.676},
      {"smiles": "O=C(NCCOc1ccccc1)Nc1cc(C(F)(F)F)c[nH]c1=O", "Percent Effect": 24.31},
      {"smiles": "Cc1nc(CN2C[C@@H]3CN(C(=O)c4cccn4C)C[C@@H]3C2)cs1.O=C(O)C(F)(F)F", "Percent Effect": -44.62},
      {"smiles": "CN(Cc1cccnc1)[C@@H]1CN(C(=O)c2ccno2)[C@@H]2CCCO[C@H]12.O=C(O)C(F)(F)F.O=C(O)C(F)(F)F", "Percent Effect": 0.2387},
      {"smiles": "CN(Cc1nc2ccccc2n1C)CC1CCCN1c1cccnn1", "note": "(stereo not drawn)", "Percent Effect": 101.2},
      {"smiles": "Cc1nc(NC(C)C)nc2c1CN(Cc1cccs1)CC2", "Percent Effect": 99.87},
      {"smiles": "Cc1ccccc1CN1C[C@@H]2COC[C@]2(CNC(=O)C2CCC2)C1.O=C(O)C(F)(F)F", "Percent Effect": 17.62},
      {"smiles": "CC(CS(C)(=O)=O)NCc1cc(Cl)ccc1F", "note": "(stereo not drawn)", "Percent Effect": -12.53},
      {"smiles": "CN(C)[C@H]1CCN(c2ccnc(C(=O)NCc3ccco3)c2)C1", "Percent Effect": 19.62},
      {"smiles": "O=C(c1cc(COc2ccc3c(c2)OCO3)[nH]n1)N1CCOCC1", "Percent Effect": 27.44},
      {"smiles": "Cc1cc(-c2cnn(CCNC(=O)c3cnn(C)c3)c2C2CC2)on1", "Percent Effect": -6.591},
      {"smiles": "O=C(O)C(F)(F)F.O=C(O)C(F)(F)F.c1cncc(OCC2CN(Cc3ccsc3)Cc3nccn3C2)c1", "note": "(stereo not drawn)", "Percent Effect": -18.26},
      {"smiles": "O=C(O)C(F)(F)F.O=C(c1cscn1)N1CC[C@]2(C[C@@H](OCCN3CCCC3)CO2)C1", "Percent Effect": 0.0126},
      {"smiles": "O=C(C1CC1)N1CCN(Cc2ccncc2)c2ncccc2C1.O=C(O)C(F)(F)F.O=C(O)C(F)(F)F", "Percent Effect": -4.601},
      {"smiles": "Cc1cccc(C(=O)N2CCn3cnc(COCC4CC4)c3C2)c1", "Percent Effect": 29.98},
      {"smiles": "CSc1ccc(CNC(c2ccc(F)cc2)c2nccn2C)cc1", "note": "(stereo not drawn)", "Percent Effect": 112.9},
      {"smiles": "O=C(O)C(F)(F)F.O=C(O)C(F)(F)F.O=C(c1cccnc1)N1Cc2nccn2CC(COc2cccnc2)C1", "note": "(stereo not drawn)", "Percent Effect": -22.14},
      {"smiles": "C[C@H]1CN2C[C@H](O)CC2CN1Cc1ccc2nccnc2c1.Cl", "note": "(stereo partly drawn)", "Percent Effect": 2.113},
      {"smiles": "O=C(O)C(F)(F)F.O=C(O)C(F)(F)F.c1cncc(O[C@@H]2CC[C@H]3[C@H]2OCCN3C2CCCC2)c1", "Percent Effect": -35.82},
      {"smiles": "COCCNC(=O)c1cccnc1Oc1ccc(Cl)cc1", "Percent Effect": 50.01},
      {"smiles": "CN(C)CC(=O)N1CCC2(CC1)CN(Cc1cccnc1)C(=O)CO2", "Percent Effect": -16.01},
      {"smiles": "Cc1nc(NC2CCCC2)cc(C2CCN2C(=O)c2ccccn2)n1", "note": "(stereo not drawn)", "Percent Effect": -9.873},
      {"smiles": "Cc1nc(CN2CCC3(CCCN(Cc4ccoc4)C3)C2=O)cs1.O=C(O)C(F)(F)F.O=C(O)C(F)(F)F", "note": "(stereo not drawn)", "Percent Effect": -16.93},
      {"smiles": "CC(=O)NCc1noc2c1CN(Cc1cccs1)CC2", "Percent Effect": 18.13},
      {"smiles": "Cl.Cl.O=C(NCc1cncc2c1CCN(C1CCOCC1)C2)c1ccno1", "Percent Effect": 18.25},
      {"smiles": "CCC1=N[C@@]2(CC[C@@H]3CN(Cc4ccccc4C)C[C@@H]32)C(=O)N1C.O=C(O)C(F)(F)F", "Percent Effect": -3.912},
      {"smiles": "CN(C)CCN1CC[C@@H]2O[C@@H](COCC(=O)N3CCCC3)CC[C@@H]21.O=C(O)C(F)(F)F.O=C(O)C(F)(F)F", "Percent Effect": -33.31},
      {"smiles": "CCN1CCN(C(=O)Cn2nc(C(F)(F)F)c(Br)c2C2CC2)CC1", "Percent Effect": -4.049},
      {"smiles": "O=C(Cc1ccncc1)N1CCC2(CC1)CC(c1ccccc1)CO2.O=C(O)C(F)(F)F", "note": "(stereo not drawn)", "Percent Effect": 53.05},
      {"smiles": "O=C(NC1CCCCC1)c1nnc2ccc(N3CCOCC3)cc2n1", "Percent Effect": 8.79},
      {"smiles": "Fc1ccc(-c2nc(CNCCn3cccn3)cs2)cc1", "Percent Effect": 66.63},
      {"smiles": "Cc1nc(CN2C(=O)COC3(CCN(Cc4ccsc4)CC3)C2C)cs1.O=C(O)C(F)(F)F", "note": "(stereo not drawn)", "Percent Effect": -25.28},
      {"smiles": "CC(C)N1CCC2(CCCNC2)C1=O.Cl", "note": "(stereo not drawn)", "Percent Effect": -7.448},
      {"smiles": "CCn1nc(C)c(CNC(=O)c2nnc3ccc(Cl)cc3n2)c1C", "Percent Effect": 42.92},
      {"smiles": "CC(=O)N1[C@H](CN(C)C)C[C@@H]2CN(C(=O)c3cncc(C)c3)CC[C@@H]21.O=C(O)C(F)(F)F.O=C(O)C(F)(F)F", "Percent Effect": -6.193},
      {"smiles": "CCn1ccnc1CN1CCCC1Cn1cc(C)cn1", "note": "(stereo not drawn)", "Percent Effect": 89.45},
      {"smiles": "Cl.O=C(Cn1c(-c2ccco2)cc2cccnc21)N1CCCC1", "Percent Effect": 2.747},
      {"smiles": "COCc1ccc(C(=O)N2CCC(c3cc4nccnc4[nH]3)CC2)cc1", "Percent Effect": 64.38},
      {"smiles": "Cc1oncc1C(=O)NCc1cc(=O)n2c(n1)CN(CC1CC1)CCC2.O=C(O)C(F)(F)F", "Percent Effect": -32.57},
      {"smiles": "O=C(c1cscn1)N1CC[C@H]2C[C@H](c3nnc(C4CC4)o3)O[C@@H]2C1", "Percent Effect": 27.2},
      {"smiles": "c1cc(-c2nc(CN3CCn4c(nnc4C4CC4)C3)cs2)cs1", "Percent Effect": 159.7},
      {"smiles": "CC(=O)N1CCc2c(nc(N(C)C)nc2NC(C)Cc2cccs2)C1", "note": "(stereo not drawn)", "Percent Effect": 23.93},
      {"smiles": "CCn1cc(NC(=O)CN2CCC(Oc3ccc(F)cc3)CC2)c(C)n1.Cl", "Percent Effect": -4.397},
      {"smiles": "CC(=O)N1CCC2(CC1)COCCN2Cc1ccc(F)cc1.O=C(O)C(F)(F)F", "Percent Effect": -4.953},
      {"smiles": "CC(=O)Nc1ccc(OCc2noc(C(=O)N3CCCCC3)n2)cc1", "Percent Effect": 65.04},
      {"smiles": "CCOCC1CN(Cc2cnn(C)c2)Cc2nn(CC3CC3)cc21.O=C(O)C(F)(F)F", "note": "(stereo not drawn)", "Percent Effect": 2.131},
      {"smiles": "O=C(O)C(F)(F)F.O=C(c1ccc(F)cc1)N1C[C@@H]2CCN(c3cccnc3)C[C@@H]2C1", "Percent Effect": -7.242},
      {"smiles": "CN(C)c1ccc(CN(CCCn2ccnc2)Cc2c[nH]cn2)cc1.O=C(O)CC(O)(CC(=O)O)C(=O)O", "Percent Effect": 16.53},
      {"smiles": "Cc1cnn(CCCNCc2csc(COc3ccccc3)n2)c1", "Percent Effect": 15.28},
      {"smiles": "N#Cc1cccnc1NCc1ccc(S(=O)(=O)NC2CC2)cc1", "Percent Effect": 26.85},
      {"smiles": "CN1CCCC(c2n[nH]c3ncccc23)C1", "note": "(stereo not drawn)", "Percent Effect": -10.45},
      {"smiles": "COc1ccc(CN2CC(=O)N(c3ccc(C)cc3)CC2C)cc1O", "note": "(stereo not drawn)", "Percent Effect": -4.116},
      {"smiles": "CCCc1cc(NCCn2cccn2)n2nccc2n1", "Percent Effect": 70.39},
      {"smiles": "Cc1noc(C)c1CN1CCO[C@H]2CN(Cc3ccc(F)cc3)C[C@H]21.O=C(O)C(F)(F)F.O=C(O)C(F)(F)F", "Percent Effect": -6.13},
      {"smiles": "COc1ccccc1CCN(C)Cc1nc(N)nc(N(C)C)n1", "Percent Effect": 10.83},
      {"smiles": "FC(F)(F)c1ccc2nc([C@H]3CCN(C4CCCCC4)C3)[nH]c2c1", "Percent Effect": 60.59},
      {"smiles": "CN(C)Cc1cc(=O)n2c(n1)CN(CC1CC1)CCC2", "Percent Effect": -15.16},
      {"smiles": "O=C(N1CCCC1)N1Cc2nccn2CC(CN2CCCC2)C1.O=C(O)C(F)(F)F", "note": "(stereo not drawn)", "Percent Effect": -12.61},
      {"smiles": "O=C(Nc1ccc(F)cc1)C1CSCN1", "note": "(stereo not drawn)", "Percent Effect": 55.12}
    ]}
  ]
}
